Laboratory results: PubChem BioAssay AID463173 (ICCB-Longwood Screening Facility, Harvard Medical School, 2010)
In all, about 52,000 compounds went through this assay and about 4,300 (8.3%) were called active. Cut-off read from the data, not from the text of the source: active = survival mostly below about 52% (no sharp cut-off); inactive = mostly above about 56%. This excerpt belongs to a sample that is enriched for actives.

These compounds were tested on DeltatarO mutant (assay: growth inhibition of S. aureus wild type versus tarO mutant, primary screen, teichoic acid synthesis inhibitors, RN4220, OD600 (AID 463173)). Conditions: OD600, 18 h, stronger effect = lower value, screened at 18.75 µg/mL (by protocol).

Row | SMILES | survival
1 | Cc1cc(C)cc(-n2c(SCC(=O)N3CCCC3)nc3c([nH]c4ccccc43)c2=O)c1 | 89% (inactive)
2 | Cc1ccccc1NC(=O)c1c(NC(=O)c2ccccc2)sc2c1CCC2 | 126% (inactive)
3 | O=C(O)c1ccc(-c2nc3ccccc3[nH]2)cc1 | 86% (inactive)
4 | Cc1ccc(Nc2nc3nonc3nc2Nc2cccc(C(F)(F)F)c2)cc1Cl | -1% (active)
5 | COc1cccc(NC(=O)Nc2cccc(-c3cn4cccnc4n3)c2)c1 | 78% (inactive)
6 | CC(=O)N1CCc2cc(CNS(=O)(=O)c3ccc(Cl)s3)ccc21 | 70% (inactive)
7 | O=S(=O)(c1ccc(Cl)cc1)c1nnn2c1nc(NC1CCCCC1)c1sccc12 | 41% (inactive)
8 | O=C(CSc1nc(=O)[nH]c2c1CCC2)NCc1ccc(Cl)cc1 | 67% (inactive)
9 | Cc1ccc(Nc2nc3ccc(C(=O)c4ccccc4)cc3n3c(C)nnc23)c(C)c1 | 105% (inactive)
10 | Cc1ccc(C(=O)NCC(c2cccnc2)N2CCc3ccccc32)cc1C (stereo not drawn) | 55% (inactive)
11 | Cc1ccc(Nc2cc(C)c(C#N)c3nc4ccccc4n23)c(C)c1 | 38% (active)
12 | O=C(COc1ccc2ccccc2c1)NC1CC(=O)N(c2ccc(F)cc2)C1 (stereo not drawn) | 69% (inactive)
13 | COc1ccc(-c2nc(SCC(=O)Nc3ccccc3)c(-c3ccc(F)cc3)[nH]2)cc1OC | 49% (inactive)
14 | CC(C)c1cccc(C(C)C)c1NC1=NS(=O)(=O)c2ccccc21 | 76% (inactive)
15 | COc1ccc2oc(=O)c(-c3nnc(-c4ccc(C)cc4)o3)cc2c1 | 138% (inactive)
16 | Cn1cc(-c2cc3n(n2)CCC(=O)N3CCCC(=O)NCc2ccccc2Cl)c2ccccc21 | 109% (inactive)
17 | CCC(Sc1nc2c(sc3ccccc32)c(=O)n1CCc1ccccc1)C(=O)N(CC)CC (stereo not drawn) | 54% (inactive)
18 | CCc1cccc(-n2c(C)nc3c(cnn3-c3ccc(C)c(C)c3)c2=O)c1 | -1% (active)
19 | Cc1ccc(CNC(=O)C(=O)NCC(c2cccnc2)N2CCN(c3ccc(F)cc3)CC2)cc1 (stereo not drawn) | 73% (inactive)
20 | CCCCN(Cc1cc2cc(C)ccc2[nH]c1=O)C(=O)c1cccc(Cl)c1 | 72% (inactive)

Row | SMILES | survival
21 | COCCCN1C(=O)c2[nH]nc(-c3ccccc3O)c2C1c1ccc(OCc2ccccc2)cc1 (stereo not drawn) | 8% (active)
22 | Cc1cccc(C(=O)Nc2ccc(OCc3cc(=O)n4ccsc4n3)cc2)c1 | 101% (inactive)
23 | CCN(CC)c1ccc(NC(=O)c2cc(C)nc3c2c(C)nn3-c2cccc(F)c2)c(C)c1 | 100% (inactive)
24 | Clc1cccc(CNCCCSc2nnnn2-c2ccccc2)c1 | 68% (inactive)
25 | Cc1ccc(NC(=O)C2CCN(C(=O)c3sc4nc[nH]c(=O)c4c3C)CC2)cc1F | 89% (inactive)
26 | COc1ccc(N2CCN(C(CNC(=O)C(=O)NCc3cccnc3)c3cccnc3)CC2)cc1 (stereo not drawn) | 102% (inactive)
27 | Cc1ccccc1Cc1c(C)nc2nc(SCC(=O)NCCc3ccc(Cl)cc3)nn2c1C | 67% (inactive)
28 | COc1ccccc1-c1noc(-c2ccc(NCc3cccnc3)c([N+](=O)[O-])c2)n1 | 47% (inactive)
29 | COc1cccc(NC(=O)CSc2nnc(-c3cccs3)o2)c1 | 52% (inactive)
30 | Cc1nc2ccc(S(=O)(=O)N(C)CC(=O)Nc3ccc(C(C)C)cc3)cc2s1 | 113% (inactive)
31 | COC(=O)c1ccccc1NC(=O)Cn1c(CCC(=O)O)ccc1-c1ccc(C)cc1 | 45% (active)
32 | COc1cc(-c2noc(CCC(=O)Nc3cc(C)ccc3C)n2)cc(OC)c1OC | 81% (inactive)
33 | CC(C)(C)c1ccc(-c2nc3cc(NC(=O)c4cccc(Br)c4)ccc3o2)cc1 | 73% (inactive)
34 | FC(F)(F)c1cccc(Nc2c3c(nc4ccc(Cl)cc24)CCC3)c1 | 9% (active)
35 | O=CN1CCN(S(=O)(=O)c2ccc(S(=O)(=O)NC3CC3)cc2)CC1 | 72% (inactive)
36 | CC(CNC(=O)CCc1cn(Cc2ccccc2Cl)c2ccccc12)c1ccccc1 (stereo not drawn) | 66% (inactive)
37 | COc1cc(SC)ccc1C(=O)NCc1ccccc1 | 95% (inactive)
38 | COc1ccccc1CCNC(=O)C(=O)NCC(c1ccco1)S(=O)(=O)c1ccccc1 (stereo not drawn) | 77% (inactive)
39 | c1ccc(-c2nc3ccccn3c2NC2CCCC2)nc1 | 1% (active)
40 | COc1ccc(-c2noc(-c3ccc(NCc4cccnc4)c([N+](=O)[O-])c3)n2)cc1 | 56% (inactive)

Row | SMILES | survival
41 | CC(C)(C)C1CCc2c(sc(NC(=O)Cn3nnc(-c4ccccc4F)n3)c2C#N)C1 (stereo not drawn) | 66% (inactive)
42 | Cc1cccc(C(=O)NC(c2n[nH]c(=S)n2C)C(C)C)c1 (stereo not drawn) | 111% (inactive)
43 | CC1CCc2c(sc3nnn(CC(=O)Nc4ccccc4Cl)c(=O)c23)C1 (stereo not drawn) | 71% (inactive)
44 | CCn1c(=O)c2sccc2n2c(CCC(=O)Nc3ccc(OC)cc3OC)nnc12 | 82% (inactive)
45 | CCc1ccccc1NC(=O)N1CCC(CN2CCc3ccccc3C2)CC1 | 76% (inactive)
46 | CCOc1ccc(N(CC(=O)Nc2ccccc2CC)S(=O)(=O)c2c(C)noc2C)cc1 | 79% (inactive)
47 | COc1ccc(CC(=O)Nc2sc3c(c2C(=O)Nc2cccc(Cl)c2)CCCCC3)cc1 | 59% (inactive)
48 | O=C(Nc1ccc(F)c(Cl)c1)N1CCC2(CC1)Oc1ccccc1C(=O)N2Cc1ccccc1F | 55% (inactive)
49 | Cc1cccc(-c2noc(-c3ccc(N4CCCC4)c([N+](=O)[O-])c3)n2)c1 | 82% (inactive)
50 | CCC(=O)Oc1cc(C(C)(C)C)cc2cc(-c3nc(-c4ccc(OC)cc4OC)no3)c(=O)oc12 | 89% (inactive)
51 | COc1ccc(NC(=O)CCCn2c(=O)c3cccn3c3ccccc32)c(OC)c1 | 57% (active)
52 | O=C(Nc1ccc2oc(-c3cccnc3)nc2c1)c1ccc(-c2ccc(OC(F)(F)F)cc2)o1 | 79% (inactive)
53 | CC(=O)Nc1ccc(NC(=O)Cn2c(=O)ccc3cc(S(=O)(=O)N4CCC(C)CC4)ccc32)cc1 | 84% (inactive)
54 | COc1ccc(-c2cc(C(F)(F)F)nc(SCCC(=O)Nc3ccc(OC)c(OC)c3)n2)cc1 | 40% (active)
55 | CCn1c(=O)cc(SCC(=O)Nc2ccc(C)c(F)c2)c2ccccc21 | 89% (inactive)
56 | Cc1cccc(C(=O)Nc2cc(-c3nc4cccnc4s3)ccc2C)c1 | 45% (active)
57 | CCc1nn(-c2ccccc2)c2nc(-c3ccc(O)cc3)c3cc(OC)c(OC)cc3c12 | 74% (inactive)
58 | Cc1ccc(N(CC(=O)Nc2ccc(C)c(F)c2)S(=O)(=O)c2c(C)n[nH]c2C)cc1 | 66% (inactive)
